This note sets out measurements from PubChem BioAssay (NCATS).

Assay [1] can be described thus: qHTS drug screen for cell cycle checkpoint inhibitors in PARPi-resistant BRCA-mutant ovarian cancer cell lines. (AID 1963452). Note: potency is the fitted concentration of half-maximal effect. Conditions: PEO1/OlaR viability, CellTiter-Glo luminescence, 96 h; for Z-AUC: stronger effect = lower value. Put shortly:
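PEO1, PEO4 and PEO1/OlaR ovarian cancer cells, 600 per well, exposed 96 h at 37C to a dilution series. Viability read by CellTiter-Glo luminescence, normalized to DMSO and empty wells; activity summarized as Z-AUC.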
On the technique in general: qHTS replaces the single test concentration by a dilution series.

The target of assay [2] is Cytochrome P450 2D6 (Homo sapiens) (UniProt P10635). Nature of the assay: qHTS for inhibitors of CYP2D6 against the NCATS DSHEA and TCM libraries (AID 1919972; active = well fitted curve in the direction sought with a large enough effect; an effect the other way counts as inactive or inconclusive; note: % is set by controls: 0 for no effect and ±100 for the full control effect). Conditions: CYP2D6 enzymatic inhibition, luminescence qHTS; series mostly up to 34.1 µM. Put shortly:
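CYP2D6 enzyme with pro-luciferin substrate in manufacturer buffer (typically 100 mM KPO4), preincubated 15 min RT with substances (most at 19.5 nM upward); NADPH regeneration system (1x) started 30–45 min RT reaction; P450-Glo luminescence read after 30 min; quinidine as intraplate control.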

In assay [3] the target is Cytochrome P450 2C9 (Homo sapiens) (UniProt P11712). Nature of the assay: qHTS for inhibitors of CYP2C9 against the NCATS DSHEA and TCM libraries (AID 1919973; active = well fitted curve in the direction sought with a large enough effect; an effect the other way counts as inactive or inconclusive;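 note: luminogenic pro-luciferin CYP2C9 substrate turned into luciferin with NADPH regeneration; % is set by controls: 0 for no effect and ±100 for the full control effect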). The note with it: recombinant CYP2C9 enzyme activity, luminescence; series mostly up to 34.1 µM. Put shortly: (§1)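 Concentration-response screening with isoform-matched pro-luciferin substrates. The CYP reaction was initiated by NADPH regenerating solution and ran 30-45 min in darkness at room temperature.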
Cytochrome P450 2C9 (Homo sapiens), sequence (P11712 whole entry, looked up, canonical isoform): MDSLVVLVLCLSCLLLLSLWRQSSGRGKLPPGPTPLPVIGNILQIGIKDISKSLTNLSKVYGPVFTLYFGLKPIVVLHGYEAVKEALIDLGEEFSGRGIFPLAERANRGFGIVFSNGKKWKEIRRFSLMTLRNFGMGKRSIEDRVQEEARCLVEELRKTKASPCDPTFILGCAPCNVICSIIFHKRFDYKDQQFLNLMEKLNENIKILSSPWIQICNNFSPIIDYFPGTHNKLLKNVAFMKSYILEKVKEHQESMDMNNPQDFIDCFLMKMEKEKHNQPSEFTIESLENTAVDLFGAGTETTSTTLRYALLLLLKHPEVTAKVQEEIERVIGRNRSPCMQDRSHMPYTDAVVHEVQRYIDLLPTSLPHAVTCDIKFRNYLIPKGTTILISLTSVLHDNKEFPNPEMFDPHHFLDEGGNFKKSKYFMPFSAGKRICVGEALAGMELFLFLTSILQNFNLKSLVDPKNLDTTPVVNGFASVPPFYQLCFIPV

Assay [4] deals with Cytochrome P450 2C19 (Homo sapiens) (UniProt P33261). The assay is described as follows: qHTS for inhibitors of CYP2C19 against the NCATS DSHEA and TCM libraries (AID 1919974; active = well fitted curve in the direction sought with a large enough effect; an effect the other way counts as inactive or inconclusive;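 note: luminescence from luciferin released by CYP2C19 oxidation of a pro-luciferin substrate; % is set by controls: 0 for no effect and ±100 for the full control effect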). The note with it: CYP2C19 enzyme inhibition, luminescence qHTS; series mostly up to 34.1 µM. The essentials:
as §1

Assay [5] can be described thus: KB-3-1 P-gp reporter qHTS against the NCATS DSHEA and TCM libraries (AID 1919975; active = well fitted curve in the direction sought with a large enough effect; an effect the other way counts as inactive or inconclusive; note: 0% is about no effect). Conditions: KB-3-1 parental cells, CellTiter-Glo luminescence viability, 72 h; series mostly up to 26.1 µM. The essentials:
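Cell viability by CellTiter-Glo luminescence following ~72 h compound exposure (concentration-response). Uses parental, non-P-gp-overexpressing KB-3-1 line, 500 cells/well in DMEM/10% FBS, attached ~4 h before dosing.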

The target of assay [6] is Cytochrome P450 1A2 (Homo sapiens) (UniProt P05177). The assay is described as follows: qHTS for inhibitors of CYPIA2 against the NCATS DSHEA and TCM libraries (AID 1919976; active = well fitted curve in the direction sought with a large enough effect; an effect the other way counts as inactive or inconclusive;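 note: light from luciferin formed by CYP1A2 from a pro-luciferin substrate; % is set by controls: 0 for no effect and ±100 for the full control effect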). The note with it: recombinant CYP1A2 enzyme activity, luminescence; series mostly up to 37 µM. The essentials: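 Enzyme and pro-luciferin substrate, or substrate alone as no-enzyme background, are pre-incubated with test samples for 15 min at room temperature. NADPH regeneration system (1x final) initiates a 30-45 min dark reaction; luciferase detection reagent follows before luminescence reading.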
Cytochrome P450 1A2 (Homo sapiens), sequence (P05177 whole entry, looked up): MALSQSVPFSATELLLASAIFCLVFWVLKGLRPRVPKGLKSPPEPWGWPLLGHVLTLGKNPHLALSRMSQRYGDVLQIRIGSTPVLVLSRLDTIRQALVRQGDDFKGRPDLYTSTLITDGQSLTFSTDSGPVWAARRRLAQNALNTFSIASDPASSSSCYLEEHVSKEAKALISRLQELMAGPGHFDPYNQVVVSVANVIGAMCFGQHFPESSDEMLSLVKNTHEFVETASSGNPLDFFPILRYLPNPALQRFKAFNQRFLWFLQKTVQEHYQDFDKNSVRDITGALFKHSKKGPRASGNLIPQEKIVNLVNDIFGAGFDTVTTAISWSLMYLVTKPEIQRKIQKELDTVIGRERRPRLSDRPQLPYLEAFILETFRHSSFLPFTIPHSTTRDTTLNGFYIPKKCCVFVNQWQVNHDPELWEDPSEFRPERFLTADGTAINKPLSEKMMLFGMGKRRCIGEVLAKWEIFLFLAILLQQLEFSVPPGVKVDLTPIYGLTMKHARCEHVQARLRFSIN

A short description of assay [7]: qHTS Counterscreen for compound interference against the NCATS DSHEA and TCM libraries (AID 1919978; active = well fitted curve in the direction sought with a large enough effect; an effect the other way counts as inactive or inconclusive;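 note: compounds preincubated with 1 µM D-luciferin or buffer before detection reagent; % of control where 0% means no effect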). Conditions: firefly luciferase detection reagent interference, luminescence. Put shortly:
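With 1 uM D-luciferin or phosphate buffer only, compounds at final 19.5 nM–39.8 uM were incubated for 15 min at room temperature. Luciferase detection reagent was then added, and luminescence was measured after a further 30 min at room temperature.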

A short description of assay [8]: Dual reporter qHTS for agonist of Pregnane X Receptor (hPXR) against the NCATS DSHEA and TCM libraries: Fluorescence readout (AID 1920058; active = well fitted curve in the direction sought with a large enough effect; an effect the other way counts as inactive or inconclusive; note: 0% is about no effect). The note with it: PXR dual reporter cells; series mostly up to 40 µM. Put shortly:
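Cells were plated at 2000 per well and allowed to attach for 5 h. Test substances were pinned in and incubated roughly 24 h. CellTiter-Fluor was then added and fluorescence measured after 1 h.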

Assay [9] addresses Nuclear receptor subfamily 1 group I member 2 (Homo sapiens) (UniProt O75469). The assay is described as follows: Dual reporter qHTS for agonist of Pregnane X Receptor (hPXR) against the NCATS DSHEA and TCM libraries: Luminescence readout (AID 1920059; active = well fitted curve in the direction sought with a large enough effect; an effect the other way counts as inactive or inconclusive; note: 0% is about no effect). The note with it: hPXR dual reporter cells, luciferase luminescence agonist; series mostly up to 40 µM. The essentials:
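Luminescent PXR reporter read (ONE-Glo) after a CellTiter-Fluor viability read, following 24 h, 37C treatment of HepG2 cells stably carrying hPXR-Luc.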

For assay [10] the target is unchanged. The assay is described as follows: Dual reporter qHTS for antagonist of Pregnane X Receptor (hPXR) against the NCATS DSHEA and TCM libraries: Luminescence Readout (AID 1920060; active = well fitted curve in the direction sought with a large enough effect; an effect the other way counts as inactive or inconclusive;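 note: HepG2 cells carrying hPXR luciferase reporter stimulated with rifampicin at 2 µM; 0% is about no effect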). Conditions: hPXR dual reporter cells, luciferase luminescence, antagonist mode; series mostly up to 40 µM. Put shortly: (§2)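 Antagonist mode: rifampicin 2 uM final co-added with compounds to hPXR-LucHepG2 cells for 24 h at 37C. Viability by CellTiter-Fluor, Ex/Em 405/540 nm, 1 h; reporter by ONE-Glo luminescence.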

Assay [11] can be described thus: Dual reporter qHTS for antagonist of Pregnane X Receptor (hPXR) against the NCATS DSHEA and TCM libraries: Fluorescence Readout (AID 1920061; active = well fitted curve in the direction sought with a large enough effect; an effect the other way counts as inactive or inconclusive; note: 0% is about no effect). Conditions: PXR dual reporter cells, antagonist mode; series mostly up to 40 µM. The essentials:
as §2

The mark [12] stands for this setting: measured here: PEO1 parental Z-AUC.

Records with an inconclusive call do not appear. The source made the active and inactive calls. Unless noted, calls come from the whole dose curve.

Nuclear receptor subfamily 1 group I member 2 (Homo sapiens), sequence (O75469 whole entry, looked up): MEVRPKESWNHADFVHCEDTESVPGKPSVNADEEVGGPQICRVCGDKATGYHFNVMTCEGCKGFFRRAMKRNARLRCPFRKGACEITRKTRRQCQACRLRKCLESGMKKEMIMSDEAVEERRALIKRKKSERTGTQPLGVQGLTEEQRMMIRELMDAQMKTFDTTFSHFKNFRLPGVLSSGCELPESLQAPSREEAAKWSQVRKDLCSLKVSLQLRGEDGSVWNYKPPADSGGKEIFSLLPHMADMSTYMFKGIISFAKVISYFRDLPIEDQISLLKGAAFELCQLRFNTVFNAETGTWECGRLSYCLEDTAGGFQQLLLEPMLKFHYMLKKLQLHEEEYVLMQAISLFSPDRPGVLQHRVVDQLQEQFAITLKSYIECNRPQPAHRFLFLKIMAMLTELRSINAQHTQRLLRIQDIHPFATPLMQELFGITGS
Cytochrome P450 2C19 (Homo sapiens), sequence (P33261 whole entry, looked up): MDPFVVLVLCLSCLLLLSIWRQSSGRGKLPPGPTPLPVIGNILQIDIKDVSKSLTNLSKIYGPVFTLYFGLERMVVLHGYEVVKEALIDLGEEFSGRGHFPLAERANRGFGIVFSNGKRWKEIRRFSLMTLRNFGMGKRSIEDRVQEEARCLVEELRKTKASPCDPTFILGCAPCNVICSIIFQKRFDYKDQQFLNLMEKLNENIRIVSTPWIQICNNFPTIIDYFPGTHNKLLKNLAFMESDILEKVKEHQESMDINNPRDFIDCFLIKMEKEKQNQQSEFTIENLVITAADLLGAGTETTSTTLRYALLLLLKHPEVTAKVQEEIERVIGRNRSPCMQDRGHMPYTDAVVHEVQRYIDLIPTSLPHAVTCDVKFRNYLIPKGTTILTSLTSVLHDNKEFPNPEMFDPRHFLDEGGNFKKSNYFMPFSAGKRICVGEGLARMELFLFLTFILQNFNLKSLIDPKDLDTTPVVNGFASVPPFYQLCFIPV
Cytochrome P450 2D6 (Homo sapiens), sequence (P10635 whole entry, looked up): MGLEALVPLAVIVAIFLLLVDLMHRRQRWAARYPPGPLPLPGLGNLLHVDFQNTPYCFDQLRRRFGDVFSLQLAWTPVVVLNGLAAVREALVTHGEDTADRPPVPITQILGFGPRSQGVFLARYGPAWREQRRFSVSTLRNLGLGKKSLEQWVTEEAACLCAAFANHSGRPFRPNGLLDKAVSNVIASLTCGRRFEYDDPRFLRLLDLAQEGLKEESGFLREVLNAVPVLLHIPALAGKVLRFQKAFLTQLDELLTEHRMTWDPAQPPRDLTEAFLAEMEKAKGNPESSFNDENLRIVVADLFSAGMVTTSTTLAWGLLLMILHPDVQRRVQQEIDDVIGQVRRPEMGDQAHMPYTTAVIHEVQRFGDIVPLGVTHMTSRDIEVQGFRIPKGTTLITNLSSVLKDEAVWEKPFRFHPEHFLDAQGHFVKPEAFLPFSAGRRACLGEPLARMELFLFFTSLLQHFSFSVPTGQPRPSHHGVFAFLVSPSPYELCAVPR

On to `CN(C)C/C=C/C(=O)Nc1ccc(C(=O)Nc2cccc(Nc3ncc(Cl)c(-c4c[nH]c5ccccc45)n3)c2)cc1`, for which the Z-AUC is -2.19 (inactive) in assay [1], -3.23 in assay [1] (setting [12]) and -2.66 in [1] (measured here: PEO4 Z-AUC).

Turning to `Cc1nc2c(-c3cnc(N)nc3)nc(N3CCOCC3)nc2n1C(C)C`, the Potency in assay [1] was 0.436 µM (active). Also, the Z-AUC is -1.56 in assay [1] (setting [12]) and -1.63 in assay [1] (measured here: PEO4 Z-AUC).

In the case of `C[C@H]1[C@H](C)CC[C@]2(C(=O)O)CC[C@]3(C)C(=CC[C@@H]4[C@@]5(C)C[C@@H](O)[C@H](O)[C@@](C)(CO)[C@@H]5CC[C@]43C)[C@H]12`, the call in [2], in assay [5], in [6], in assay [8], in assay [9] and in [10] was inactive. In assay [11], the result was inactive. Moreover, the Potency result in assay [3] and in assay [4] was “inactive” each time. In addition, the max response in [7] was 2.22% (inactive). Besides, the values for the Z-AUC in assay [1], in assay [1] (setting [12]) and in [1] (measured here: PEO4 Z-AUC) were 1.03 (inactive), 0.608 and 0.842, respectively.

`Cc1cc(C)cc(NC(=O)Cc2ccc(OC(C)(C)C(=O)O)cc2)c1`: the Z-AUC in assay [1] is -0.433 (inactive); in [1] (setting [12]), -0.359; in assay [1] (measured here: PEO4 Z-AUC), -0.00799.

For `CCS(=O)(=O)N1CCC([C@@H](C)n2c(C)c(C(=O)NCc3c(OC)cc(C)[nH]c3=O)c3ccccc32)CC1`, the Z-AUC in assay [1] is -0.188 (inactive); in assay [1] (setting [12]), 0.682; in assay [1] (measured here: PEO4 Z-AUC) it was -0.124.

As to `OC[C@H]1O[C@@H](Oc2cc(O)cc(/C=C/c3ccc(O)cc3)c2)[C@H](O)[C@@H](O)[C@@H]1O`, the Z-AUC in [1] was 1.9 (inactive); in assay [1] (setting [12]), 1.63; in assay [1] (measured here: PEO4 Z-AUC), 1.47.

`C=C1CC[C@@H]2[C@](C)(CO)[C@H](O)CC[C@@]2(C)[C@@H]1C/C=C1/C(=O)OC[C@H]1O`: the results for the Z-AUC in assay [1], in [1] (setting [12]) and in [1] (measured here: PEO4 Z-AUC) were 0.643 (inactive), -0.159 and 0.023, respectively.

As to `OCc1ccccc1O[C@@H]1O[C@H](CO)[C@@H](O)[C@H](O)[C@H]1O`, the Z-AUC in assay [1] was 1.58 (inactive); in [1] (setting [12]), 1.17; in [1] (measured here: PEO4 Z-AUC) it was 0.966.

For the compound `Nc1ccn([C@@H]2C(F)=C(CO)[C@@H](O)[C@H]2O)c(=O)n1`, the Z-AUC was 0.41 (inactive) in [1], -0.156 in assay [1] (setting [12]) and -0.408 in [1] (measured here: PEO4 Z-AUC).

Turning to `CC(=O)c1cnc2ccc(-c3cc(Cl)c(O)c(Cl)c3)nc2c1NC1CCC(CN(C)C)CC1` (centres undefined), the Potency in [1] was 0.252 µM (active). The Z-AUC is -1.7 in assay [1] (setting [12]) and -1.3 in [1] (measured here: PEO4 Z-AUC).

As for `O=C(O)c1cnn(-c2nc3cc(OC(F)(F)F)c(Cl)cc3[nH]2)c1`, the Z-AUC is 0.292 (inactive) in [1], -0.102 in assay [1] (setting [12]) and -0.0473 in assay [1] (measured here: PEO4 Z-AUC).

Take `Cc1nn(C)c(COc2ccc(N3CCN(S(=O)(=O)N(C)C)CC3)cc2)c1-c1cccc2c(CCCOc3cccc4ccccc34)c(C(=O)O)n(CCN3CCOCC3)c12`: the Z-AUC in assay [1] was 0.0442 (inactive); in assay [1] (setting [12]), 0.77; in [1] (measured here: PEO4 Z-AUC) it was 0.53.

Consider `COc1ncc(-c2ccc3c(Nc4cc(Oc5cc(F)cc(F)c5)cc(C(=O)O)c4)c(S(=O)(=O)NC4CC4)cnc3c2)c(OC)n1`, for which the Z-AUC is -0.517 (inactive) in assay [1], -0.369 in assay [1] (setting [12]) and -0.317 in [1] (measured here: PEO4 Z-AUC).

As for `OC[C@H]1O[C@@H](n2cnc3c2NC=NC[C@H]3O)C[C@@H]1O`, the figures for the Z-AUC in assay [1], in assay [1] (setting [12]) and in assay [1] (measured here: PEO4 Z-AUC) were -0.043 (inactive), 0.0818 and 0.0721, respectively.

With `C[C@H]1CN(C[C@H](Cc2ccccc2)C(=O)NCC(=O)O)CC[C@@]1(C)c1cccc(O)c1`, the Z-AUC in assay [1] was -0.66 (inactive); in assay [1] (setting [12]), -0.254; in [1] (measured here: PEO4 Z-AUC), -0.529.

Consider `CNc1nc(Nc2cnn([C@H]3CCN(C4COC4)C[C@@H]3F)c2Cl)ncc1C(F)(F)F`, for which the Z-AUC in assay [1] is -0.479 (inactive); in assay [1] (setting [12]) it was -0.0727; in assay [1] (measured here: PEO4 Z-AUC), 0.0395.

Turning to `CCOc1cc2ncc(C#N)c(Nc3ccc(OCc4ccccn4)c(Cl)c3)c2cc1NC(=O)/C=C/CN(C)C`, the figures for the Z-AUC in assay [1], in assay [1] (setting [12]) and in assay [1] (measured here: PEO4 Z-AUC) were 0.57 (inactive), 0.366 and -0.0482, respectively.

On to `O=C(O)C[C@H](O)C[C@H](O)/C=C/c1c(C2CC2)nc2ccccc2c1-c1ccc(F)cc1`, for which the Z-AUC in assay [1] is -0.947 (inactive); in [1] (setting [12]) it was -0.553; in assay [1] (measured here: PEO4 Z-AUC), -1.48.
